From PubChem BioAssay (Tox21) come the findings set out here.

The nature of assay [1]: A CellTox Green Cytotoxicity Assay to monitor cytotoxicity in HEK293 cells - 32 hour (AID 1224881). Also: nearly all actives have a fitted effect of over 40% in size. A digest of the protocol: (§1)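 HEK293 cells, 600/well, were preincubated 5 hours and then exposed to compounds at 37 C for up to 40 hours. A cell-impermeant cyanine dye staining dead-cell DNA was read by fluorescence at 0, 8, 16, 24, 32 and 40 h time points.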
Assay [2] is described as follows: A CellTox Green Cytotoxicity Assay to monitor cytotoxicity in HepG2 cells - 0 hour (AID 1224882). Also: nearly all actives have a fitted effect of over 35% in size. A digest of the protocol: (§2)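 HepG2 cells, 600/well, preincubated 5 h with CellTox Green dye, then exposed to Tox21 compounds in DMSO at 37 C for up to 40 h. Dead-cell DNA fluorescence read at the indicated time point.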
Assay [3] in a line: A CellTox Green Cytotoxicity Assay to monitor cytotoxicity in HepG2 cells - 32 hour (AID 1224883). Also: nearly all actives have a fitted effect of over 50% in size. An outline of the steps:
as §2

Assay [4] is described as follows: A CellTox Green Cytotoxicity Assay to monitor cytotoxicity in HEK293 cells - 8 hour (AID 1224884). Also: nearly all actives have a fitted effect of over 35% in size. A digest of the protocol:
as §1

Assay [5] can be described thus: qHTS RealTime-Glo MT Cell Viability Assay in HepG2 cells - 16 hour (AID 1224885). Also: nearly all actives have a fitted effect of over 50% in size. An outline of the steps: (§3)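 HepG2 cells (600/well) were dispensed with RealTime-Glo reagents, incubated 5 h at 37 °C, then treated with compounds in DMSO for up to 40 h. Nonlytic NanoLuc luminescence reflecting viable cells was read at each stated time point.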
On the technique in general: In qHTS, concentration-response curves come from the screen itself.

Assay [6] can be described thus: qHTS RealTime-Glo MT Cell Viability Assay in HEK293 cells - 24 hour (AID 1224886). Also: top concentration of the series differs between compounds; nearly all actives have a fitted effect of over 50% in size. A digest of the protocol: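 HEK293 cells seeded with NanoLuc/prosubstrate reagent, rested 5 h at 37 C, then dosed and kept at 37 C up to 40 h. Nonlytic real-time luminescence from viable cells read at 0, 8, 16, 24, 32 and 40 h.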
A short description of assay [7]: qHTS RealTime-Glo MT Cell Viability Assay in HEK293 cells - 8 hour (AID 1224887). Also: top concentration of the series differs between compounds; nearly all actives have a fitted effect of over 50% in size. An outline of the steps: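 600 cells/well were plated with the nonlytic NanoLuc/prosubstrate reagent, pre-incubated 5 h, then given 23 nL of compound in DMSO. Incubation at 37 C for 40 h, with luminescence from viable-cell-reduced substrate read repeatedly from 0 h.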
The nature of assay [8]: A CellTox Green Cytotoxicity Assay to monitor cytotoxicity in HEK293 cells - 16 hour (AID 1224888). Also: nearly all actives have a fitted effect of over 35% in size. An outline of the steps: as §1
Assay [9] in a line: qHTS RealTime-Glo MT Cell Viability Assay in HepG2 cells - 0 hour (AID 1224889). Also: nearly all actives have a fitted effect of over 50% in size. An outline of the steps: as §3
Assay [10] is described as follows: A CellTox Green Cytotoxicity Assay to monitor cytotoxicity in HepG2 cells - 8 hour (AID 1224890). Also: nearly all actives have a fitted effect of over 45% in size. An outline of the steps: as §2
Assay [11] in a line: qHTS assay to identify small molecule antagonists of the estrogen receptor alpha (ER-alpha) signaling pathway using the BG1 cell line in the presence of 0.1 nM 17-beta-estradiol - cell viability counter screen (AID 1259241). Also: nearly all actives have a fitted effect of over 40% in size. A digest of the protocol: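 Viability in VM7Luc4E2 cells after 22 hr compound exposure under 0.1 nM 17beta-estradiol stimulation, by CellTiter-Fluor.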

Assay [12] in a line: qHTS assay to identify small molecule antagonists of the androgen receptor (AR) signaling pathway using the MDA cell line in the presence of 0.5 nM R1881 - cell viability counter screen (AID 1259242). Also: nearly all actives have a fitted effect of over 45% in size. A digest of the protocol:
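MDA-kb2 cells (MMTV-luciferase, AR/GR responsive) were treated with compounds plus 0.5 nM R1881 (final) for 16 hr at 37C, 0% CO2. Viability was then read in the same wells as live-cell protease fluorescence (CellTiter-Fluor, 30 min).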

Assay [13] deals with Estrogen receptor (Homo sapiens) (UniProt P03372). Briefly: qHTS assay to identify small molecule antagonists of the estrogen receptor alpha (ER-alpha) signaling pathway using the BG1 cell line in the presence of 0.1 nM 17-beta-estradiol (AID 1259244). Also: nearly all actives have a fitted effect of over 50% in size. An outline of the steps:
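VM7Luc4E2 cells (endogenous full-length ER-alpha, 4×ERE-luciferase), kept 5 days in phenol red-free, charcoal-stripped FBS medium; 4,000 cells/well. Compounds added with 0.1 nM (final) 17beta-estradiol, 22 hr at 37C; luminescence read with ONE-Glo after 30 min.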

Assay [14] is described as follows: qHTS assay to identify small molecule HDAC inhibitors (AID 1259364). Also: top concentration of the series differs between compounds; nearly all actives have a fitted effect of over 45% in size. An outline of the steps: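 Wild-type HCT-116 cells, plated overnight at 37 C, exposed to compounds 2 hr at 37 C; luminogenic HDAC-Glo substrate then added 30 min at room temperature. Luminescence reports relative endogenous class I/II HDAC activity.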
Assay [15] can be described thus: qHTS assay to identify small molecule HDAC inhibitors - cell viability counter screen (AID 1259365). A digest of the protocol:
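Cytotoxicity was gauged in wild-type HCT-116 cells after a brief 2hr treatment with DMSO-dissolved compounds at 37C and 5% CO2, using CellTiter-Glo luminescence developed for 30min at room temperature.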

A short description of assay [16]: qHTS assay to identify small molecule agonists of the sonic hedgehog signaling (Shh) pathway - cell viability counter screen (AID 1259366). Also: nearly all actives have a fitted effect of over 50% in size. Also: potency is read from the fitted curve at half-maximal effect. An outline of the steps:
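Stable Gli1-Luc NIH/3T3 clone, 2,000 cells/well. Compound exposure 24hr at 37C. Read-out: CellTiter-Fluor fluorescence.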

Assay [17] is described as follows: qHTS assay to identify small molecule antagonists of the sonic hedgehog signaling (Shh) pathway - cell viability counter screen (AID 1259367). Also: nearly all actives have a fitted effect of over 55% in size. Also: potency is read from the fitted curve at half-maximal effect. A digest of the protocol: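 NIH/3T3-derived Gli1-Luc reporter cells (2,000 per well) rested 4 hr at 37 C, then received DMSO compounds plus conditioned medium. After 23 hr of treatment, CellTiter-Fluor was added for 1 hr at 37C and fluorescence read.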

Assay [18] is described as follows: qHTS assay to identify small molecule agonists of the sonic hedgehog signaling (Shh) pathway (AID 1259368; calls by dose curve;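 also: NIH/3T3-derived 3T3Gli1-Luc cells carrying a stable Gli1-driven firefly luciferase reporter; series mostly up to about 92 µM; nearly all actives have a fitted effect of over 15% in size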). An outline of the steps:
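NIH/3T3-derived 3T3Gli1-Luc cells with stably integrated Gli1-driven firefly luciferase, 2,000 cells/well, compounds added after 4 hr. Incubated 24 hr at 37C, 5% CO2; luminescence read after 30 min with luciferase reagent at room temperature.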

Assay [19] concerns the target Androgen receptor (Homo sapiens) (UniProt P10275). In words: qHTS assay to identify small molecule antagonists of the androgen receptor (AR) signaling pathway using the MDA cell line in the presence of 0.5 nM R1881 (AID 1259243). Also: nearly all actives have a fitted effect of over 50% in size. A digest of the protocol:
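MDA-kb2 cells (MMTV-luciferase, responsive to AR and GR) at 3,000/well, rested 5 h at 37C, 0% CO2, then given compounds plus 0.5 nM R1881 (final) for 16 hr. Luciferase read with ONE-Glo after 30 min at room temperature.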

Assay [20] can be described thus: qHTS assay to identify small molecule phospholipidosis (PLD) inducers (AID 1259344; active = well fitted curve in the direction sought with a large enough effect; an effect the other way counts as inactive or inconclusive; also: potency is read from the fitted curve at half-maximal effect). An outline of the steps: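 HepG2 cells on collagen I, attached 4 h at 37 C, were co-treated with compound and LipidTOX Red dye for 24 h at 37 C, then fixed with paraformaldehyde plus Hoechst 33342 and imaged by high-content microscopy for phospholipid accumulation.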

Results filed as inconclusive are left out. Activity calls are given as the source filed them. Unless noted, calls follow the shape of the dose curve; as a rule, active = well fitted curve in the direction sought with a large enough effect in the repeat runs; inconclusive = weak or mixed curves; inactive = no such curve, though single readings can be large; an effect the other way counts as inactive or inconclusive.

Chain of Estrogen receptor (Homo sapiens) (P03372 whole entry, looked up): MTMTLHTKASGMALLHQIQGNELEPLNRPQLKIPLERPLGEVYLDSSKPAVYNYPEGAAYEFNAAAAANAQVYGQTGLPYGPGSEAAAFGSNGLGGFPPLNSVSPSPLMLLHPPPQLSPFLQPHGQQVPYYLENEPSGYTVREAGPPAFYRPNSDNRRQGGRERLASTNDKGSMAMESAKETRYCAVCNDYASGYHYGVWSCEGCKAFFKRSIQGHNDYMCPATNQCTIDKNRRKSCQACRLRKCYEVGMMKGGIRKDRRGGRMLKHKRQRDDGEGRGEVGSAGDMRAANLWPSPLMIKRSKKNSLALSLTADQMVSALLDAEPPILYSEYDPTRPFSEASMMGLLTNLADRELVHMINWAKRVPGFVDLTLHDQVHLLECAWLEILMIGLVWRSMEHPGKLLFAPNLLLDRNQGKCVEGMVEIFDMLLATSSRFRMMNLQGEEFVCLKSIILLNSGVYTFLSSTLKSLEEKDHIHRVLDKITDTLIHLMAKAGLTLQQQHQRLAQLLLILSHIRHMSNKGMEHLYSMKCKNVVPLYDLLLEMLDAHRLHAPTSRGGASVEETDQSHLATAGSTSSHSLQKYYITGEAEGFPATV
Chain of Androgen receptor (Homo sapiens) (P10275 whole entry, looked up): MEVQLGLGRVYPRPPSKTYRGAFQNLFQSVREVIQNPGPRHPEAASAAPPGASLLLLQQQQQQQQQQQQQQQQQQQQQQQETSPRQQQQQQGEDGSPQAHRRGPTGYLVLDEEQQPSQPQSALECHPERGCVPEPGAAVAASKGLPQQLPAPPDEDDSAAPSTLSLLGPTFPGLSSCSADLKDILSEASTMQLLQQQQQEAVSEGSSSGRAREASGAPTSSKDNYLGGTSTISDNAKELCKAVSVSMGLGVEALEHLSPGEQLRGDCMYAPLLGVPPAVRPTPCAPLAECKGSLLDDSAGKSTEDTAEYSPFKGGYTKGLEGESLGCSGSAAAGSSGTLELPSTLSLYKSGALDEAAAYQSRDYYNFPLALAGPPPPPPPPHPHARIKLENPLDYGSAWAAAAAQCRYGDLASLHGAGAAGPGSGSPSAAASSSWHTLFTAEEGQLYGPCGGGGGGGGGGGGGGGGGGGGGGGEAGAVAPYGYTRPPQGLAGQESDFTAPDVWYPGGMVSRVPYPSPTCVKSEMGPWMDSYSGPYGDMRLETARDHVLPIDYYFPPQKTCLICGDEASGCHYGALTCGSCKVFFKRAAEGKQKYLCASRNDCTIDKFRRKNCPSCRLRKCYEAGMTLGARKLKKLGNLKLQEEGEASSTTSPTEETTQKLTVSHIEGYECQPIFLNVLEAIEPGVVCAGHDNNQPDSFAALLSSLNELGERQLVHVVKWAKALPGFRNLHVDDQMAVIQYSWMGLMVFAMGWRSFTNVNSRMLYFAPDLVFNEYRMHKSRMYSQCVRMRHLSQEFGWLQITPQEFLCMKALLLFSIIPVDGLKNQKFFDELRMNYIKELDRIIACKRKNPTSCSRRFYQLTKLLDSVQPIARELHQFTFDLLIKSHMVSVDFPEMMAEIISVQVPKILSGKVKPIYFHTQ

Consider `CC(O)CCl` (stereo not given), for which the Potency result in [1], in assay [3], in [4], in [5], in assay [6] and in assay [7] was “inactive” each time. Moreover, the Potency result in assay [8], in assay [10], in [12], in assay [13], in assay [14] and in assay [16] was “inactive” each time. Besides, the Potency entry in [17] was “inactive”. Further, the result in [2], in [9], in assay [11], in assay [15] and in [18] was inactive.
In the case of `CC[C@H](N)c1ccccc1`, the Potency result in [1], in assay [3], in [4], in assay [5], in assay [6] and in assay [7] was “inactive” in each case. The Potency entry in assay [8], in assay [10], in assay [12], in assay [19], in [13] and in [14] was “inactive” throughout. Further, the Potency entry in assay [16] and in assay [17] was “inactive” in each case. Also, the call in [2], in [9], in assay [11], in [15] and in assay [18] was inactive.
In the case of `NC1(c2ccccc2)CCCCC1`, the Potency result in [1], in assay [3], in [4], in assay [5], in [6] and in assay [7] was “inactive” throughout. The Potency entry in assay [8], in [10], in assay [12], in [13] and in assay [14] was “inactive” each time. For the same compound, the compound was classed as inactive in assay [2], in [9], in [11], in [15] and in assay [18]. The results for the Potency in assay [20], in [16] and in assay [17] were 8.91 µM (active), 30.4 µM (active) and 27.1 µM (active), respectively.
Turning to `[O-][Br+2]([O-])O`, the Potency result in assay [1], in [3], in assay [4], in assay [5], in assay [6] and in assay [7] was “inactive” in each case. Besides, the Potency entry in assay [8], in assay [10], in [12], in [19], in [13] and in [14] was “inactive” each time. The Potency entry in assay [16] and in assay [17] was “inactive” throughout. Further, the result in assay [2], in assay [9], in [11] and in assay [15] was inactive.
Take `CC(C)(N)Cc1ccc(Cl)cc1`: the Potency result in assay [1], in assay [3], in assay [4], in [5], in assay [6] and in [7] was “inactive” in each case. Besides, the Potency entry in assay [8], in assay [10], in assay [12], in assay [13], in [14] and in [16] was “inactive” throughout. Moreover, the Potency entry in assay [17] is “inactive”. The outcome in assay [2], in [9], in assay [11], in assay [15] and in [18] was inactive.
Consider `CCSC(=O)Cl`, for which the Potency entry in assay [1], in assay [3], in [4], in assay [5], in assay [6] and in [7] was “inactive” each time. For the same compound, the Potency entry in [8], in assay [10], in [12], in assay [19], in assay [13] and in assay [16] was “inactive” in each case. Besides, the Potency entry in assay [17] is “inactive”. The compound was called inactive in assay [2], in [9], in assay [11] and in assay [15].
Consider `CN(C)CCc1c[nH]c2cccc(OP(=O)(O)O)c12`, for which the Potency entry in [1], in assay [3], in [4], in assay [5], in [6] and in assay [7] was “inactive” in each case. Also, the Potency entry in [8], in assay [10], in [12], in assay [13], in assay [14] and in assay [16] was “inactive” in each case. Further, the Potency result in assay [17] is “inactive”. In addition, the compound was classed as inactive in [2], in assay [9], in assay [11], in assay [15] and in assay [18].
In the case of `O=C(Cl)/C=C/C(=O)Cl`, the Potency entry in assay [1], in assay [3], in [4], in assay [5], in assay [6] and in assay [7] was “inactive” throughout. Further, the Potency entry in [8], in [10], in [12], in assay [19], in assay [13] and in assay [14] was “inactive” each time. Moreover, the Potency entry in [17] was “inactive”. The call in assay [2], in assay [9], in [11], in assay [15] and in assay [18] was inactive.
